# Screening results (PubChem)
# The list is not random: actives were taken first. Their share in the collection is about 1.6%.
# KCNQ2 pot: potentiators of rat KCNQ2 potassium channel; CHO-K1 KCNQ2, FluxOR thallium flux fluorescence; stronger effect = higher value; 0.54% of 310,000 active; B-score at 10 µM; Potassium voltage-gated channel subfamily KQT member 2 (Rattus norvegicus), O88943; AID 2239, 2010;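 active means fluorescence ratio B-score at least 3 SD of library B-scores, with initial fluorescence B-score within 3 of them, cut at about 5.3 in these data; same plate scores as AID 2156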;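 further: B-score of peak minus minimum over baseline fluorescence ratio after K+ and Tl+ stimulus; positive B-score means potentiation of KCNQ2 with more thallium influx and brighter signal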
# Target sequence (O88943 whole entry, looked up): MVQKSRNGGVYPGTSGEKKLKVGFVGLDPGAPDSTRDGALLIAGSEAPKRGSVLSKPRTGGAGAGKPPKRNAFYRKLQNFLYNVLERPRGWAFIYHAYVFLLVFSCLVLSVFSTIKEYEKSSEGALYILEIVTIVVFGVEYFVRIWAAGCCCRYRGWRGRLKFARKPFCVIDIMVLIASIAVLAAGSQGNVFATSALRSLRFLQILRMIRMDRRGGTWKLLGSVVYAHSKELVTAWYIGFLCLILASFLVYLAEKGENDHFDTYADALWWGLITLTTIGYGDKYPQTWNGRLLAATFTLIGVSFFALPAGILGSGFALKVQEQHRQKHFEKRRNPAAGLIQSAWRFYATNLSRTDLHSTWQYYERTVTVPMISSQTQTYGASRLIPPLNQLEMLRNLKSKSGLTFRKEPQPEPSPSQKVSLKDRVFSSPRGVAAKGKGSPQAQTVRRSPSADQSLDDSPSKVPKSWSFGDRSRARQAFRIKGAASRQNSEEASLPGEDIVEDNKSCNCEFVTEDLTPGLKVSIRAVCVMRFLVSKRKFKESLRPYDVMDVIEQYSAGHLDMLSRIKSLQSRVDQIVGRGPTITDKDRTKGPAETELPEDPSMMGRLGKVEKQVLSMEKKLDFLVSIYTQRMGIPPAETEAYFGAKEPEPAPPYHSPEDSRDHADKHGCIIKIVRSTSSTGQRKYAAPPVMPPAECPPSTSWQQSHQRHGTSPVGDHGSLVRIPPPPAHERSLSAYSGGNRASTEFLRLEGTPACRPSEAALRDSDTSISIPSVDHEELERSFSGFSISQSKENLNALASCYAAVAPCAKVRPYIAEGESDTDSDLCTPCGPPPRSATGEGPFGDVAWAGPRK
# KCNQ2 block: rat KCNQ2 potassium channel inhibitors, primary screen, cell-based, CHO-K1, FluxOR thallium flux, B-score; 20 min; stronger effect = lower value; B-score at 10 µM; 1.1% of 310,000 active; AID 2156, 2009;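 active means fluorescence ratio B-score at most minus 3 library SDs, with starting brightness B-score within 2 library SDs, cut at about -5.5 in these data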
# Kir21 confirm: mouse Kir2.1 channel blockers, retest, confirmation, cell-based, FluxOR thallium flux, duplicate; shares compounds with KCNQ2 pot; Kir2.1-expressing cells, FluxOR thallium flux fluorescence; stronger effect = lower value; Tl flux remaining, % of negative control (stronger effect = lower value), % at 10 µM; 41% of 2,300 active; AID 2032, 2009;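 active means Primary-screen hit whose thallium flux fell at least 3 control SD below untreated wells in both duplicates, with normal baseline fluorescence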;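 further: 0% = blank wells without stimulus and 100% = stimulated no-compound controls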
# HEK293 ctr: alters thallium flux in parental HEK293 cells, Kir2.1 counter-screen; 19% of 2,300 active; shares compounds with KCNQ2 pot; FluxOR signal as % of negative control (100 = no effect), % at 10 µM; FluxOR thallium flux fluorescence; 0% = unstimulated blank wells;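 active means dye signal at least 3 control SD above or below untreated wells in both duplicates, raw fluorescence within 3, either direction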;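 further: percent is based on the flux ratio of peak minus minimum fluorescence over baseline F0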
# CHO-K1 Tl ctr: nonspecific thallium flux increase in parental CHO-K1, confirmation, counter-screen for KCNQ2 potentiator project, cell-based, FluxOR thallium flux, duplicate; shares compounds with KCNQ2 pot; activity increase over 3SD of controls, % at 10 µM; 43% of 1,200 active; parental CHO-K1 cells, FluxOR thallium flux fluorescence; zero = vehicle mean+3SD, 100% = vehicle-minus-blank window;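 active means signal rise of at least 3 SD above the untreated control mean, in both duplicate wells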;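 further: counter screen of KCNQ2 potentiator hits so any rise reflects channel-independent effects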
# KCNQ1 sel pot: human KCNQ1 channel potentiation off-target, confirmation, selectivity assay for KCNQ2 potentiator project, cell-based, CHO, FluxOR thallium flux. shares compounds with KCNQ2 pot. CHO KCNQ1 stable, FluxOR thallium flux fluorescence; beyond 3SD, as % of vehicle-control signal. activation over 3SD threshold, % at 10 µM. 28% of 1,200 active;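 active means fluorescence ratio rise of at least 3 SD of vehicle wells above their mean, in both replicate wells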;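 further: 0% = vehicle mean plus 3 SD and 100% = vehicle minus unstimulated blank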
# KCNQ2 pot conf: rat KCNQ2 channel potentiators, confirmation, cell-based, CHO, FluxOR thallium flux, duplicate; shares compounds with KCNQ2 pot; CHO-KCNQ2 cells, FluxOR thallium flux fluorescence; potentiation, less the hit threshold, % at 10 µM; 68% of 1,200 active; AID 2287, 2010;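 active means fluorescence ratio rising 3 SD or more over the vehicle control mean in both replicates, plus primary screen hit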;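 further: peak minus minimum thallium fluorescence divided by baseline after K/Tl stimulus; 0% = vehicle mean plus 3 SD and 100% = vehicle minus unstimulated blank difference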
# Kir2-1 sel: mouse Kir2.1 channel activation off-target, confirmation, selectivity assay for KCNQ2 potentiator project, cell-based, HEK293, FluxOR thallium flux | shares compounds with KCNQ2 pot | AID 2345, 2010 | 2% of 1,200 active | activity over 3SD threshold, % at 10 µM | HEK293 Kir2.1, FluxOR thallium flux fluorescence;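 active means fluorescence ratio rise of at least 3 SD above the vehicle-control mean, seen in both replicates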;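 further: 0% = vehicle mean plus 3 SD and 100% = vehicle minus no-stimulus blank window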
# KCNQ2 W236L pot: potentiators of retigabine-insensitive KCNQ2 W236L, mechanism study for KCNQ2 potentiator project, cell-based, rat KCNQ2 W236L, CHO, automated patch clamp; shares compounds with KCNQ2 pot; automated patch clamp current; current increase over 3SD of negative controls (%), stronger effect = higher value, % at 25 µM; 10% of 940 active; AID 2558, 2010;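 active means current increase at least 3 SD of the untreated controls above them in both duplicate recordings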
# The depositor's hits bear a star; i = inactive; / = no result shown.
SMILES,KCNQ2 pot,KCNQ2 block,Kir21 confirm,HEK293 ctr,others
CCn1c2ccccc2c2cc(NC(=O)CN3CCCC3)ccc21,3.37,i,/,/,
Cc1ccc(/C=C(\NC(=O)c2ccc(C)cc2)c2nc(=S)[nH][nH]2)cc1,5.95*,i,i,i,CHO-K1 Tl ctr=-3.5;KCNQ1 sel pot=-23.2;KCNQ2 pot conf=-17.8;Kir2-1 sel=-37.5
O=C(O)c1ccc(NC(=S)N2CCCCC2)cc1,0.58,i,/,/,
COC(=O)c1ccc(SCC(=O)NCc2ccccc2)c([N+](=O)[O-])c1,0.61,i,/,/,
CC(C)c1ccc(/C=N/n2c(COc3ccccc3)n[nH]c2=S)cc1,7.67*,i,i,i,CHO-K1 Tl ctr=-3.3;KCNQ1 sel pot=-45.0;KCNQ2 pot conf=9.0*;Kir2-1 sel=-15.2;KCNQ2 W236L pot=i
Cc1cc(Cl)c(S(=O)(=O)N2CCSCC2)cc1OCC(=O)NC1CCCCC1,32.3*,i,i,126.0%*,CHO-K1 Tl ctr=6.8*;KCNQ1 sel pot=-17.3;KCNQ2 pot conf=121.7*;Kir2-1 sel=-26.3;KCNQ2 W236L pot=i
Cc1noc(C)c1CSc1nc2ccccc2n1CCc1ccccc1,-6,-6*,65.5%*,i,
COc1ccc(/C(C)=N/NC(=O)CNC(=O)CCc2ccccc2)c(OC)c1,/,i,/,/,
CCOC(=O)c1ccc(NC(=O)C(C)NS(=O)(=O)c2ccc(OC)cc2)cc1 (stereo not given),5.81*,i,i,i,CHO-K1 Tl ctr=33.6*;KCNQ1 sel pot=-3.2;KCNQ2 pot conf=-44.0;Kir2-1 sel=-38.6
COc1ccc(C(C)NCCC(c2ccc(OC(C)C)cc2)c2ccccc2OC)cc1 (stereo not given),-6.6,-6.6*,56.5%*,i,
O=C(CSc1nncs1)N1c2ccccc2Sc2ccccc21,1.02,i,/,/,
CCOc1ccc(NC(=O)CSc2nnnn2C2CCCC2)cc1,0.75,i,/,/,
Cc1ccc(C(=O)Nc2c(-c3cccs3)nc3cc(C)ccn23)cc1,0.53,i,/,/,
CCc1ccc(CNC(=O)C2CCN(S(=O)(=O)N3CCC(C)CC3)CC2)cc1,6.89*,i,i,i,CHO-K1 Tl ctr=-13.7;KCNQ1 sel pot=-6.7;KCNQ2 pot conf=-7.5;Kir2-1 sel=-27.8
C=CCSc1nnc(NC(=O)c2nc(SCC)ncc2Cl)s1,2.39,i,/,/,
Cc1cccc(NC(=O)CSc2cc(C)c(C#N)c3nc4ccccc4n23)c1,1.09,i,/,/,
CCOc1ccccc1OCC(=O)N/N=C(\C)Cc1ccc(OC)cc1,0.09,i,/,/,
COc1ccc(NC2CCCN(C(=O)c3ccc4[nH]c(C)c(C)c4c3)C2)cc1OC (stereo not given),0.09,i,/,/,
COc1ccc(F)cc1C(=O)C1CCCN(Cc2c(C)n(C)n(-c3ccccc3)c2=O)C1 (stereo not given),0.14,i,/,/,
COC(=O)c1c(NS(=O)(=O)c2ccc3ccccc3c2)sc2c1CCCC2,6.43*,i,i,i,CHO-K1 Tl ctr=-4.5;KCNQ1 sel pot=-10.8;KCNQ2 pot conf=-17.4;Kir2-1 sel=-35.6
CCN(CC)S(=O)(=O)c1ccc(NC=C(C#N)C#N)cc1,/,i,/,/,
O=S1(=O)C=C(Oc2ccc(F)cc2)c2ccccc21,0.45,i,/,/,
Cc1ccc(C(=O)NCC2CCCO2)cc1S(=O)(=O)N1CCCCC1 (stereo not given),1.9,i,/,/,
COc1ccc(N(CC(=O)NC2CCCC2)C(=O)Cn2nnc(-c3ccc(F)cc3)n2)cc1,0.52,i,/,/,
COc1ccc(Br)cc1CSC(=N)N,0.16,i,/,/,
SMILES,KCNQ2 pot,KCNQ2 block,Kir21 confirm,HEK293 ctr,others
Oc1ccc(NCc2cccc(OCc3ccccc3)c2)cc1,/,i,/,/,
Cc1nc2c(-c3ccc(F)cc3)c(C)nn2c(C)c1CCC(=O)N1CCN(c2ccccc2)CC1,/,i,/,/,
O=C(CN1CCN(S(=O)(=O)c2ccc(F)cc2)CC1)Nc1ccc(F)cc1F,/,i,/,/,
COC(=O)C1CN(C(=O)COc2ccccc2C)c2ccccc2O1 (stereo not given),/,i,/,/,
Cn1cnc(S(=O)(=O)Nc2ccc(OC(F)(F)F)cc2)c1,/,i,/,/,
CC(C)OCCCNC(=O)CNC(=O)c1ccc(Cl)c(Cl)c1,0.34,i,/,/,
Cn1c(COc2ccccc2O)[n+](C)c2ccccc21,/,i,/,/,
COc1ccc(COC(=O)C2=C(C)NC(=O)NC2c2cc(Br)c(O)c(OC)c2)cc1 (stereo not given),1.61,i,/,/,
CCc1c(C)nc(SCC(=O)N2C(C)CCCC2C)[nH]c1=O (stereo not given),0.11,i,/,/,
COc1ccc(C(OCC(O)CNCCc2ccc(S(N)(=O)=O)cc2)c2ccc(OC)cc2)cc1 (stereo not given),0.06,i,/,/,
C=CCn1c(SCc2ccc(C(=O)OC)cc2)nnc1-c1sc(N)nc1C,0.11,i,/,/,
Cc1cccc(C)c1OCC(O)CN1CCC(CN2C(=O)c3cccc4cccc(c34)C2=O)CC1 (stereo not given),5.71*,i,i,i,CHO-K1 Tl ctr=49.6*;KCNQ1 sel pot=-15.7;KCNQ2 pot conf=-21.6;Kir2-1 sel=-27.4
Cc1cccc(NC(=O)C(=O)NNC(=O)c2ccc(C(C)(C)C)cc2)c1,16.3*,i,i,i,CHO-K1 Tl ctr=22.5*;KCNQ1 sel pot=4.1*;KCNQ2 pot conf=44.1*;Kir2-1 sel=-30.9;KCNQ2 W236L pot=i
COc1ccc(-c2nc(CN3CCCC(C(=O)NC4CCCC4)C3)c(C)o2)cc1 (stereo not given),/,i,/,/,
CCn1cc(C(=O)N(C)c2ccccc2F)c2cc(OC)c(OC)cc2c1=O,1.79,i,/,/,
CCN1CCN(c2nnc(-c3ccc(C)cc3)c3ccccc23)CC1,0.61,i,/,/,
Nc1c(Cl)cc(-c2csc(N3CCCC3c3nc4cc(Cl)c(N5CCCCC5)cc4n3CCCO)n2)cc1Cl (stereo not given),19.6*,i,i,i,CHO-K1 Tl ctr=-13.2;KCNQ1 sel pot=-49.6;KCNQ2 pot conf=37.7*;Kir2-1 sel=-23.1;KCNQ2 W236L pot=i
Cc1ccccc1OCC(=O)Nc1ccccc1C(=O)NC1CC1,/,i,/,/,
Cc1ccccc1OCC(=O)Nc1cc(S(=O)(=O)N2CCCCC2)ccc1N1CCN(C)CC1,/,i,/,/,
CSC(=S)N/N=C/c1ccc(Br)cc1,7.11*,i,i,254.5%*,CHO-K1 Tl ctr=-3.8;KCNQ1 sel pot=38.7*;KCNQ2 pot conf=-7.2;Kir2-1 sel=-22.7
COCc1cc(C)nc(NC2CC(C)(C)NC(C)(C)C2)c1C#N,/,i,/,/,
COCCC(=O)N1CCC(Oc2ccc(C(=O)N3CCCC(CCCO)C3)cc2)CC1 (stereo not given),/,i,/,/,
CCOC(=O)[C@H]1[C@H]2COc3cc(OC)ccc3[C@@H]2N2C(=O)N(c3ccc(Cl)cc3)C(=O)[C@@]12C,/,i,/,/,
